How the values were obtained:
Settings in all cases: concentration: 1 μM, replicates: in singlicate; n = 1
MARK3 = system: MARK3
MARK4 = system: MARK4
MAST1 = system: MAST1
MEK1 = system: T1, MEK1
T1 construct: gene MAP2K1

MEK2 = system: T2, MEK2
T2 construct: gene MAP2K2

MEK3 = system: T3, MEK3
T3 construct: gene MAP2K3

MEK4 = system: T4, MEK4
T4 construct: gene MAP2K4

MEK5 = system: T5, MEK5
T5 construct: gene MAP2K5

MEK6 = system: T6, MEK6
T6 construct: gene MAP2K6

MELK = system: MELK
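Note: KINOMEscan kinase panel screen.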

SMILES: Clc1ccc(-c2cc(-c3c[nH]nc3-c3ccccn3)ccn2)cc1 [GW681251]
- %Inh (MARK3): 0%
- %Inh (MARK4): 0%
- %Inh (MAST1): 0%
- %Inh (MEK1): 39%
- %Inh (MEK2): 0%
- %Inh (MEK3): 0%
- %Inh (MEK4): 2%
- %Inh (MEK5): 0%
- %Inh (MEK6): 0%
- %Inh (MELK): 40%

SMILES: O=c1cc(N2CCOCC2)nc2n(Cc3cccc(Cl)c3)ccn12 [GSK2296823]
- %Inh (MARK3): 0%
- %Inh (MARK4): 5%
- %Inh (MAST1): 0%
- %Inh (MEK1): 8%
- %Inh (MEK2): 0%
- %Inh (MEK3): 0%
- %Inh (MEK4): 4%
- %Inh (MEK5): 13%
- %Inh (MEK6): 0%
- %Inh (MELK): 0%

SMILES: COc1ccc(NC(=O)Nc2ccc(C)c(-c3ccc(C(=O)Nc4ccncc4)cc3)c2)cc1 [GSK1398475]
- %Inh (MARK3): 0%
- %Inh (MARK4): 0%
- %Inh (MAST1): 0%
- %Inh (MEK1): 0%
- %Inh (MEK2): 0%
- %Inh (MEK3): 0%
- %Inh (MEK4): 18%
- %Inh (MEK5): 0%
- %Inh (MEK6): 0%
- %Inh (MELK): 6%

SMILES: Cl.Cn1ccc(-c2cccc(Nc3ccnc4cc(-c5nccs5)ccc34)c2)n1 [GW525701]
- %Inh (MARK3): 0%
- %Inh (MARK4): 0%
- %Inh (MAST1): 12%
- %Inh (MEK1): 0%
- %Inh (MEK2): 0%
- %Inh (MEK3): 0%
- %Inh (MEK4): 8%
- %Inh (MEK5): 86%
- %Inh (MEK6): 0%
- %Inh (MELK): 0%

SMILES: C[C@H]1CC[C@@H](C(=O)Nc2ccccc2)CN1c1cc(-c2ccc3c(N)n[nH]c3c2)nc(N)n1 [GSK2283293]
- %Inh (MARK3): 0%
- %Inh (MARK4): 0%
- %Inh (MAST1): 0%
- %Inh (MEK1): 0%
- %Inh (MEK2): 0%
- %Inh (MEK3): 0%
- %Inh (MEK4): 3%
- %Inh (MEK5): 11%
- %Inh (MEK6): 0%
- %Inh (MELK): 0%

SMILES: Nc1nc(-c2ccc3c(N)n[nH]c3c2)cc(N2CCC[C@@H](C(=O)Nc3ccccc3)C2)n1.O=C(O)C(F)(F)F.O=C(O)C(F)(F)F [GSK2288359]
- %Inh (MARK3): 0%
- %Inh (MARK4): 0%
- %Inh (MAST1): 0%
- %Inh (MEK1): 0%
- %Inh (MEK2): 8%
- %Inh (MEK3): 3%
- %Inh (MEK4): 0%
- %Inh (MEK5): 50%
- %Inh (MEK6): 8%
- %Inh (MELK): 13%

SMILES: COc1ccc(Nc2nccc(N3CCC(NC(=O)c4cccc(NC(C)=O)c4)C3)n2)cc1 (centres unmarked) [GSK1379732]
- %Inh (MARK3): 3%
- %Inh (MARK4): 0%
- %Inh (MAST1): 42%
- %Inh (MEK1): 0%
- %Inh (MEK2): 0%
- %Inh (MEK3): 0%
- %Inh (MEK4): 18%
- %Inh (MEK5): 19%
- %Inh (MEK6): 0%
- %Inh (MELK): 0%

SMILES: CN1c2ccc(-c3ccc(C(=O)NCCO)cc3)cc2-c2[nH]ncc2S1(=O)=O
- %Inh (MARK3): 0%
- %Inh (MARK4): 35%
- %Inh (MAST1): 0%
- %Inh (MEK1): 0%
- %Inh (MEK2): 27%
- %Inh (MEK3): 25%
- %Inh (MEK4): 0%
- %Inh (MEK5): 68%
- %Inh (MEK6): 1%
- %Inh (MELK): 32%

SMILES: CNc1nccc(-c2c(-c3ccc(F)cc3)ncn2C2CCN(C)CC2)n1 [SB-222903]
- %Inh (MARK3): 18%
- %Inh (MARK4): 16%
- %Inh (MAST1): 10%
- %Inh (MEK1): 8%
- %Inh (MEK2): 26%
- %Inh (MEK3): 1%
- %Inh (MEK4): 0%
- %Inh (MEK5): 37%
- %Inh (MEK6): 0%
- %Inh (MELK): 0%

SMILES: Nc1nc(-c2ccccn2)c(-c2ccnc3ccccc23)s1 [GW548057]
- %Inh (MARK3): 4%
- %Inh (MARK4): 0%
- %Inh (MAST1): 9%
- %Inh (MEK1): 8%
- %Inh (MEK2): 12%
- %Inh (MEK3): 2%
- %Inh (MEK4): 12%
- %Inh (MEK5): 32%
- %Inh (MEK6): 10%
- %Inh (MELK): 26%

SMILES: O=C(c1ccc(-c2cc(-c3c[nH]nc3-c3ccccn3)ccn2)cc1)N1CCCC1 [GW792479]
- %Inh (MARK3): 0%
- %Inh (MARK4): 15%
- %Inh (MAST1): 12%
- %Inh (MEK1): 14%
- %Inh (MEK2): 30%
- %Inh (MEK3): 20%
- %Inh (MEK4): 0%
- %Inh (MEK5): 30%
- %Inh (MEK6): 0%
- %Inh (MELK): 0%

SMILES: COC(=O)c1cccc(NC(=O)NCCNc2ccnc(Nc3ccc(F)cc3)n2)c1 [GSK1379883]
- %Inh (MARK3): 0%
- %Inh (MARK4): 2%
- %Inh (MAST1): 0%
- %Inh (MEK1): 1%
- %Inh (MEK2): 0%
- %Inh (MEK3): 0%
- %Inh (MEK4): 13%
- %Inh (MEK5): 9%
- %Inh (MEK6): 0%
- %Inh (MELK): 17%

SMILES: Fc1cccc(COc2ccc(Nc3ncnc4cc[nH]c34)cc2Cl)c1
- %Inh (MARK3): 9%
- %Inh (MARK4): 0%
- %Inh (MAST1): 65%
- %Inh (MEK1): 12%
- %Inh (MEK2): 21%
- %Inh (MEK3): 18%
- %Inh (MEK4): 20%
- %Inh (MEK5): 47%
- %Inh (MEK6): 0%
- %Inh (MELK): 6%

SMILES: CCCc1ccc(S(=O)(=O)NC2CCN(c3ccnc(Nc4ccc(OC)cc4)n3)C2)cc1 (centres unmarked) [GSK1379737]
- %Inh (MARK3): 0%
- %Inh (MARK4): 0%
- %Inh (MAST1): 43%
- %Inh (MEK1): 0%
- %Inh (MEK2): 0%
- %Inh (MEK3): 0%
- %Inh (MEK4): 12%
- %Inh (MEK5): 0%
- %Inh (MEK6): 0%
- %Inh (MELK): 0%

SMILES: CS(=O)(=O)CCNCc1nc(-c2ccc3ncnc(Nc4ccc(OCc5cccc(F)c5)c(Cl)c4)c3c2)cs1.Cl [GW583340]
- %Inh (MARK3): 0%
- %Inh (MARK4): 0%
- %Inh (MAST1): 0%
- %Inh (MEK1): 0%
- %Inh (MEK2): 0%
- %Inh (MEK3): 0%
- %Inh (MEK4): 3%
- %Inh (MEK5): 57%
- %Inh (MEK6): 0%
- %Inh (MELK): 0%

SMILES: Nc1nc(-c2cccnc2)c(-c2ccnc3ccccc23)s1 [GW684083]
- %Inh (MARK3): 0%
- %Inh (MARK4): 0%
- %Inh (MAST1): 22%
- %Inh (MEK1): 0%
- %Inh (MEK2): 0%
- %Inh (MEK3): 0%
- %Inh (MEK4): 1%
- %Inh (MEK5): 70%
- %Inh (MEK6): 0%
- %Inh (MELK): 6%

SMILES: Clc1cc(Nc2ncnc3cc[nH]c23)ccc1OCc1ccccn1
- %Inh (MARK3): 5%
- %Inh (MARK4): 4%
- %Inh (MAST1): 45%
- %Inh (MEK1): 17%
- %Inh (MEK2): 23%
- %Inh (MEK3): 19%
- %Inh (MEK4): 11%
- %Inh (MEK5): 76%
- %Inh (MEK6): 17%
- %Inh (MELK): 0%

— publication PMC5540273 (PLoS ONE, 2017)
